Source: PubChem BioAssay AID1434 (Sanford-Burnham Center for Chemical Genomics, 2008)
The whole screen tested about 220,000 compounds, of which about 1,600 (0.73%) were called active. The sample holds actives, similar compounds and a random draw of the others, so the mix is not that of the screen.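 The calls were made as follows: active = mean inhibition across duplicate retests at 20 µM reaching about 50% (limit read from the data); inactive = the rest, inconclusive results apart.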

Molecular target: Runt-related transcription factor 1 (Homo sapiens) + Core-binding factor subunit beta (Homo sapiens) (UniProt Q01196+Q13951)
Sequence (Q01196 whole entry, looked up): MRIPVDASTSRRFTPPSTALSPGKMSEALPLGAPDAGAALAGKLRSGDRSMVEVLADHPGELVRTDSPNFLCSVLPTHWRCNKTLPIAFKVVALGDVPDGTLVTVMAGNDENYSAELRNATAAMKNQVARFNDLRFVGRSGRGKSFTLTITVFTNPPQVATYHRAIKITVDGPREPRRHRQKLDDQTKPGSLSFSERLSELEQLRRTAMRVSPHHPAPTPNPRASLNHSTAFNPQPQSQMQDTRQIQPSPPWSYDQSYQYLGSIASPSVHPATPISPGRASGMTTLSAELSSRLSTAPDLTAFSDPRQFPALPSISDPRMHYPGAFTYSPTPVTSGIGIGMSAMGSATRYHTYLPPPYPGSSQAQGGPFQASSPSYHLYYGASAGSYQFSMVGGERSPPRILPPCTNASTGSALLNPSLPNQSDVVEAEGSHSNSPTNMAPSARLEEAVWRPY
Sequence (Q13951 whole entry, looked up): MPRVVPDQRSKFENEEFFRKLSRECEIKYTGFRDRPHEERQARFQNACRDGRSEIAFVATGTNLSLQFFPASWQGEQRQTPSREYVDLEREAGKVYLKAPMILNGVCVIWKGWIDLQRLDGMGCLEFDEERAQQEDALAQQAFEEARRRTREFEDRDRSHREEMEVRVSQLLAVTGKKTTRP
Assay: inhibitors of RUNX1 Runt–CBFb-SMMHC binding, primary screen, biochemical, FRET, Cerulean-Runt, Venus-CBFb-SMMHC, uHTS (AID 1434);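 also: 0% = DMSO wells and 100% = wells with excess untagged CBFb-SMMHC; inhibitors lower the FRET ratio by blocking Runt binding to CBFb-SMMHC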
Conditions: Cerulean-Runt/Venus-CBFb-SMMHC FRET ratio 530/480, 1 h, at 20 µM, stronger effect = higher value

| Compound | inhibition | inhibition (retest duplicate average) [%] |
| --- | --- | --- |
| CCOC(=O)C1CCN(CCC(=O)Nc2cccc(C)c2)CC1 | 0.1% (inactive) |  |
| CCCCN(C(=O)/C=C/c1ccco1)c1c(N)n(CC(C)C)c(=O)[nH]c1=O | 8.5% (inactive) |  |
| CCc1ccc(C2C(C#N)=C(N)N(N(C)C)C3=C2C(=O)CCC3)s1 (configuration not stated) | -11.9% (inactive) |  |
| COc1ccc(-c2nn(C)c(=O)c3ccccc23)cc1CNC(=O)C1CCCCC1 | -3.9% (inactive) |  |
| Nc1[nH][nH]c(=O)c1N=Nc1ccc2c(c1)OCO2 | -0.1% (inactive) |  |
| Cc1ccc(S(=O)(=O)Nc2ccc3ncccc3c2)cc1 | -1.3% (inactive) |  |
| C=CCN(CC=C)C(=O)COC(=O)c1n[nH]c2ccccc12 | -3% (inactive) |  |
| CCCn1c(N)c(C(=O)CSc2nnc(-c3cccnc3)n2-c2ccc(C)cc2C)c(=O)[nH]c1=O | 0.2% (inactive) |  |
| CNC(=O)c1cc2c(ccc3ccccc32)oc1=N | 82.8% (active) | 162 |
| O=C(O)CC/C(=N\NC(=O)c1ccc(F)cc1)c1ccc(Br)cc1 | -4.7% (inactive) |  |
| NC(=O)Nc1ccccc1C(=O)NCCc1ccccc1 | 2.1% (inactive) |  |
| O=C(CSc1nc(O)c(Cc2ccccc2)c(=O)[nH]1)Nc1nc2c(s1)CCCC2 | 2.5% (inactive) |  |
| N#CC1=C(N)Oc2c(sc3ccccc23)C1c1ccco1 (configuration not stated) | 9.4% (inactive) |  |
| C#CCNC(=O)C1=C[C@@H](c2ccccc2)[C@H](CCCO)[C@@H](OCC)O1 | 1.4% (inactive) |  |
| CCC(C)OC(=O)C(C)Oc1ccc(-c2ccccc2)cc1 (configuration not stated) | -4.2% (inactive) |  |
| CC(C)N1C(=S)SC(C)(C)C1n1oc(=O)n(-c2ccc(Cl)c(Cl)c2)c1=O (configuration not stated) | 4.2% (inactive) |  |
| O=C(Cn1c(-c2ccccn2)nc2ccccc21)NCCN1CCOCC1 | -0.1% (inactive) |  |
| N#CC1=C(N)Oc2cc(O)ccc2C1C1CCCCC1 (configuration not stated) | 120% (active) | 132 |
| CCOC(=O)CCc1c(C)c(C#N)c2[nH]c3ccccc3n2c1=O | -6.1% (inactive) |  |
| O=C(CC1CCCCC1)NCc1ccc(F)cc1 | -2% (inactive) |  |
| CC1CC(C)CN(S(=O)(=O)c2cccc(C(=O)N3C(=O)c4cccc(N)c4C3=O)c2)C1 (configuration not stated) | 61.6% (active) | 72.9 |
| COCc1cc(=O)oc2cc(NS(=O)(=O)c3ccc(C)cc3)ccc12 | 80.2% (active) | 71.8 |
| COc1cc(C(=O)NC(=S)NCc2ccco2)cc(OC)c1OC | 1.1% (inactive) |  |
